# Results with a measured potency or affinity are listed apart.
# Assays:
# Klebsiella pneumoniae = conditions: Concentration 20 uM; ASSAY_TEST Inhibition of Bacterial Growth; detection method Absorption (OD600); MEDIA CAMHB; plate type 384well; NBS; CORNING #3640; time 18 hr
# Candida albicans = conditions: 20 µM
# Cryptococcus neoformans = conditions: Concentration 20 uM; ASSAY_TEST Inhibition of Fungal Growth; detection method Resazurin; Absorption (OD600-OD570); plate type 384well; NBS; CORNING #3640
Structure (SMILES),Inhibition (Klebsiella pneumoniae) [%],Inhibition (Candida albicans) [%],Inhibition (Cryptococcus neoformans) [%]
Nc1nnc(-c2cccc(Cl)c2Cl)c(N)n1 [LAMOTRIGINE],6.26,3.32,-2.92
Cl.NC12CC3CC(CC(C3)C1)C2 [AMANTADINE HYDROCHLORIDE],13.94,3.06,-3.67
Nc1nc(Cl)nc2c1ncn2[C@H]1C[C@H](O)[C@@H](CO)O1 [CLADRIBINE],16.3,1.93,-8.92
CC1(C)S[C@@H]2[C@H](/N=C/N3CCCCCC3)C(=O)N2[C@H]1C(=O)O [AMDINOCILLIN],18.13,4.08,-5.88
CC1CNc2c(cccc2S(=O)(=O)N[C@@H](CCCNC(=N)N)C(=O)N2CC[C@@H](C)C[C@@H]2C(=O)O)C1 (stereo not given in full) [ARGATROBAN],8.18,4.39,-2.44
O=c1c(-c2ccccc2)c1-c1ccccc1 [DIPHENCYPRONE],-5.06,5.88,10.54
CCOC(=O)[C@H](CCc1ccccc1)N[C@@H](C)C(=O)N1Cc2ccccc2C[C@H]1C(=O)O.Cl [QUINAPRIL HYDROCHLORIDE],14.37,3.86,-5.15
CC(=O)OCC(=O)[C@@]12OC(C)(C)O[C@@H]1C[C@H]1[C@@H]3C[C@H](F)C4=CC(=O)C=C[C@]4(C)[C@@]3(F)[C@@H](O)C[C@@]12C [FLUOCINONIDE],13.39,-0.27,-0.92
CC(=O)NS(=O)(=O)c1ccc(N)cc1 [SULFACETAMIDE],11.67,1.53,0.24
CCCCC(=O)OC1(C(=O)CO)CCC2C3CCC4=CC(=O)CCC4(C)C3C(O)CC21C (stereo not given),9.82,3.16,-1.86
O=C1C(c2c(O)[nH]c3ccccc23)=Nc2ccccc21,6.26,9.69,-4.77
NC(=O)c1cnccn1 [PYRAZINAMIDE],10.9,1.92,-9.58
Cc1ncc([N+](=O)[O-])n1CCO [METRONIDAZOLE],13.91,1.89,-8.47
Nc1nc(O)c2ncn(CCC(CO)CO)c2n1 [PENCICLOVIR],17.55,0.56,-9.17
CC(=O)OCC(=O)NCCCOc1cccc(CN2CCCCC2)c1.Cl [ROXATIDINE ACETATE HYDROCHLORIDE],15.18,3.06,-4.65
CN(C)CCOC(C)(c1ccccc1)c1ccccn1.O=C(O)CCC(=O)O (stereo not given) [DOXYLAMINE SUCCINATE],9.97,0.07,-8.18
CN1CCCCC1CCN1c2ccccc2Sc2ccc([S+](C)[O-])cc21.O=S(=O)(O)c1ccccc1 (stereo not given) [MESORIDAZINE BESYLATE],-1.64,4.29,2.61
C[C@@H]1C[C@H]2[C@@H]3CCC4=CC(=O)C=C[C@]4(C)[C@@]3(F)[C@@H](O)C[C@]2(C)[C@H]1C(=O)CO [DESOXIMETASONE],9.74,2.64,2.06
Cc1ncc([N+](=O)[O-])n1CC(O)CCl (stereo not given) [ORNIDAZOLE],14.36,2.15,-1.25
Cl.Clc1ccccc1CN1CCc2sccc2C1 [TICLOPIDINE HYDROCHLORIDE],-0.77,1.25,-6.79
Cc1cccc(Nc2ccccc2C(=O)O)c1C [MEFENAMIC ACID],12.13,7.85,2.83
CC[C@H](C)C(=O)O[C@H]1C[C@H](O)C=C2C=C[C@H](C)[C@H](CC[C@@H](O)C[C@@H](O)CC(=O)[O-])[C@H]21.[Na+] [PRAVASTATIN SODIUM],13.36,4.25,-0.35
CCOC(=O)C1(CCCCCCOc2ccc(Cl)cc2)CO1 (stereo not drawn) [rac-ETOMOXIR],8.69,1.76,-1.88
CC(=O)[C@H]1CC[C@H]2[C@@H]3C[C@H](C)C4=CC(=O)CC[C@]4(C)[C@H]3[C@@H](O)C[C@]12C [MEDRYSONE],12.23,1.89,-4.18
C[C@]12CC[C@@H]3c4ccc(OS(=O)(=O)[O-])cc4CC[C@H]3[C@@H]1CCC2=O.[Na+] [ESTRONE SODIUM SULFATE],1.74,3.72,-4.65
